Shiga inhibitor: inhibitors of Shiga toxin in Vero cells. Vero cells, Shiga toxin protein synthesis inhibition reporter. inhibition, % at 38.7 µM. 290,000 compounds, 9.2% hits; in the data active = inhibition mostly above about 28%, no sharp cut-off; inactive = mostly below about 43%
Sm TGR block: inhibitors of Schistosoma mansoni thioredoxin glutathione reductase. Potency, µM (doses to about 114 µM), most hits filed as inhibitors. Q962Y6. 360,000 compounds, 3% hits. purified TGR, DTNB reduction, TNB absorbance 405 nm. AID 485364; also: nearly all actives have a fitted effect of over 60% in size
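First, TGR (20 nM dispensed) and NADPH were mixed with compound. Second, a 15 min room-temperature incubation followed. Third, further NADPH and then DTNB were added to start the reaction. Finally, TNB absorbance was monitored kinetically.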
CHX counter: affects cycloheximide protein synthesis inhibition readout, counter-screen; cell reporter, cycloheximide protein synthesis inhibition counterscreen; max response, %; 300,000 compounds, 12% hits; in the data active = max response mostly above about 13%, no sharp cut-off; inactive = mostly below about 14%; also: read at 38.3 µM for the half of the compounds with a filed dose
Tb PYK inh: blocks Trypanosoma brucei pyruvate kinase; Potency, µM (doses to about 76.8 µM), actives largely listed as inhibitors; TbPYK enzyme, Kinase-Glo Plus ATP luminescence, 45 min; 410,000 compounds, 0.12% hits; Q57TT1; also: nearly all actives have a fitted effect of over 50% in size
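T. brucei PYK with substrate was exposed to pin-transferred compounds across a concentration series, then started with 130 uM ADP (final). After 45 min at room temperature, Kinase-Glo Plus luminescence was read, normalized and curve-fitted.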
FBPA Giardia inh: Giardia lamblia aldolase inhibition; A8B2U2; purified Giardia FBPA; Potency, µM (titrated, usually from 59.6 µM), actives largely listed as inhibitors; 290,000 compounds, 0.71% hits; also: nearly all actives have a fitted effect of over 55% in size
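40 nM FBPA preincubated 10 min at RT with compound (up to 57.5 uM final), then substrate plus GAPDH/TPI/NAD/arsenate coupling and diaphorase/resazurin added. Fluorescence read after 20 min at RT, 525/598 nm.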
LmPK inh: LmPK (Leishmania mexicana) enzyme inhibition; Q27686; purified LmPK, Kinase-Glo ATP luminescence, 1 h; Potency, µM (doses to about 57.5 µM), actives largely listed as inhibitors; 290,000 compounds, 0.37% hits
Target sequence (Q27686 whole entry, looked up): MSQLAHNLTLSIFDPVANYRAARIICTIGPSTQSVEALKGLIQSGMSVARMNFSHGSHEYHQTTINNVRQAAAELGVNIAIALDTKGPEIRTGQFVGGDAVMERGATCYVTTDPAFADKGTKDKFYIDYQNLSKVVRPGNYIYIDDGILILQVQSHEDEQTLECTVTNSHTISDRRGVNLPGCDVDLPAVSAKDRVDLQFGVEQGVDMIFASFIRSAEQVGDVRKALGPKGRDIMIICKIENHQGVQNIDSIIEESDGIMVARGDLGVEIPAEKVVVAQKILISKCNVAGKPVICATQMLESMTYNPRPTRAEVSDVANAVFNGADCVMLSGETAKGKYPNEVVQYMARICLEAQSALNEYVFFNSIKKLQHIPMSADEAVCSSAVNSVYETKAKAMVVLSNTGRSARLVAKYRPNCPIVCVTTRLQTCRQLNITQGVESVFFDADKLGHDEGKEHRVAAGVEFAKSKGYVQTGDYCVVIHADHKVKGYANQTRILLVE
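Screened at intermediate enzyme activity to detect both inhibitors and activators: LmPK at 0.1 nM, with a 0.5 nM enzyme column as activation reference. PEP 0.5 mM, ADP 0.1 mM; ATP detected by luminescence after 1 h.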
Hits are given with their value; 0 = inactive; ? = inconclusive; - = no result shown; [ ] = dose if it differs, or a comment. The entries come from a sample that favours hits as a whole. Unless noted, calls follow the shape of the dose curve; as a rule, active = well fitted curve in the direction sought with a large enough effect; inconclusive = small, poorly fitted or top-dose-only effect, or another doubt; inactive = no such curve, though single readings can be large; an effect the other way counts as inactive or inconclusive.

SMILES	Shiga inhibitor	Sm TGR block	CHX counter	Tb PYK inh	FBPA Giardia inh	LmPK inh
CC(C)C[C@@H](COCc1ccc([N+](=O)[O-])cc1)N1CCN(C(=O)c2ccc(C(F)(F)F)cc2)CCC1=O	-	-	-	0	-	-
O=C(Nc1sc2c(c1C(=O)NCC1CCCO1)CCC2)c1cc(=O)c2ccccc2o1 (centres undefined)	-	0	-	0	-	-
COc1cc(/C=C/C(=O)OCC(=O)Nc2oc(C)c3c(C)n[nH]c(=O)c23)ccc1OC(F)F	-	22µM	-	0	-	-
COC(=O)Cc1[nH]n(-c2nc3ccccc3s2)c(=O)c1C(C)=O	0	0	17	0	?	0
O=C(Nc1cc(C(=O)N2CCCC2)ccc1N1CCCC1)c1ccccc1F	0	0	0	0	0	0
COc1ccc(Cl)cc1NC(=O)CSc1nc(=O)n(Cc2ccco2)c2c1CCC2	-	0	-	0	-	-
COc1ccc(C(=O)N2CCc3ccccc32)cc1	46	0	30	0	0	0
Cc1[nH]c(C(=O)O)c(C)c1C(=O)OC(C)C	0	?	0	0	0	0
CCN(CC)c1cc(C)c2cc(NC(=O)c3cccs3)ccc2n1	0	0	23	0	0	0
CN=c1scc(C)n1/N=C/c1ccc(O)cc1O	30	0	25	0	0	0
Cc1[nH]n(C(N)=S)c(=O)c1N=Nc1cccc([N+](=O)[O-])c1C	51	0	57	0	0	0
O=C(NNC1=C(C(=O)C(F)(F)F)CCC1)c1ccccc1O	37.4	0	0	0	0	0
O=C(Cn1cnc2ccccc21)c1ccc(Br)cc1	0	0	22	0	0	0
Cn1c2ccccc2c(=O)c2cc(NCCCN3CCOCC3)ccc21	-	-	-	0	-	-
O=C(Nc1cccc(-c2nc3ccccc3s2)c1)c1cccs1	0	?	0	0	0	0
CCOc1ccccc1NC(=S)N1CCN(c2nc(-c3cccc(OC)c3)cs2)CC1	0	-	0	0	0	0
CCOC(=O)C(=O)Nc1ccc(OCc2ccccc2)cc1	0	0	0	0	0	0
CC(=O)NCCC(=O)Nc1nc(-c2c[nH]c3ccccc23)cs1	0	0	0	0	0	0
CC(=O)N(C)c1ccc(NC(=S)NCC(C)C)cc1	0	0	15	0	0	0
Cc1nc2ccccc2oc1=O	-	-	-	-	0	-
CC1(C)S[C@@H]2[C@H](NC(=O)[C@@H](N)c3ccccc3)C(=O)N2[C@H]1C(=O)O[C@H]1OC(=O)c2ccccc21	-	-	-	0	0	-
COc1ccc(CNC(=O)c2ccc(-c3ccccc3)cc2)cc1	79.3	0	45.1	0	0	0
O=C(CC1CCCC1)Nc1ccc2c(c1)CCC2	51	0	29	0	0	0
Cc1ccc(NC(=O)CN2CCN(C(=O)c3ccco3)CC2)cc1	0	0	0	0	0	0
COCCNC(=S)N1CCC(C(=O)c2ccc(C)cc2)CC1	0	0	0	0	0	0
SMILES	Shiga inhibitor	Sm TGR block	CHX counter	Tb PYK inh	FBPA Giardia inh	LmPK inh
O=C(NCCCN1CCCC1=O)c1csc2ccccc12	0	0	12	0	0	0
Cc1ccccc1Nc1cc(C(=O)NCCCN2CCN(c3cccc(Cl)c3)CC2)c2ccccc2n1	-	0	-	0	-	-
CC1=CC(C)(C)Nc2ccc(OC(=O)CCN3C(=O)c4ccccc4C3=O)cc21	0	0	21.6	0	0	0
CCOC(=O)c1[nH]c2ccc(OC)cc2c1NC(=S)N1CCN(c2ccc(F)cc2)CC1	0	0	0	0	0	0
Cc1ccc(O)c(NC(=O)CCS(=O)(=O)c2nc(-c3cccs3)cc(C(F)(F)F)n2)c1	-	18µM	-	0	-	-
CC1(C)CC(c2nc(-c3ccc([N+](=O)[O-])cc3)cs2)CCO1 (centres undefined)	0	0	17.0	0	0	0
COc1ccccc1C(=O)Nc1nnc(C)s1	81	0	39	0	0	0
O=C(COc1cc2oc(=O)c3c(c2cc1Cl)CCCC3)NCC1CCC(C(=O)O)CC1 (centres undefined)	0	0	0	0	-	0
Cc1ccc(-c2nc3cccnc3s2)cc1NS(C)(=O)=O	61.7	0	32.5	0	0	0
CN(C)c1ccc(/C=N/NC(=O)c2ccnn2C)cc1	58.4	0	24.3	?	0	8.91µM
CCOC(=O)c1nn(-c2cc(C(=O)OC)cc(C(=O)OC)c2)cc1O	0	0	0	0	0	0
O=C(Nc1ccc(Nc2ccccc2)cc1)c1ccc(Br)cc1	0	0	0	0	0	0
C=CCn1c(SCC(=O)Nc2cccc(OC)c2)nnc1-c1cccnc1	0	0	19.0	0	0	0
COc1ccc(/C=C2\CCc3ccccc3C2=O)cc1Cn1cccn1	68.6	0	40.6	0	0	0
CN1CCC[C@H]1CCNc1ccc2c(=O)c3ccccc3n(C)c2c1	-	-	-	0	-	-
COc1ccccc1-c1noc(CCC(=O)Nc2ccccc2Cl)n1	0	0	19	0	0	0
O=C(O)c1ccc(-c2nc(-c3ccc(Cl)c(Cl)c3)cs2)cc1	141	?	37	0	0	0
COC(=O)c1cn(CC(=O)Nc2ccccc2C)c2ccccc12	-	0	0	0	0	0
CS(=O)(=O)O/N=C1\CCCCC1c1ccc([N+](=O)[O-])cc1[N+](=O)[O-] (centres undefined)	0	0	0	0	0	0
COc1ccc(OC2C=CC(C#Cc3ccc(Br)cc3)OC2CO)c(C(C)(C)C)c1 (centres undefined)	-	-	-	-	0[12.9 µM]	-
O=C(/C=C/c1ccc(Cl)cc1)NCc1ccco1	94	0	25	?	0	0
Cc1ccsc1C(=O)NCC(=O)OCc1ccccc1	61	0	30	0	-	0
C[C@@](N)(Cc1ccc(O)c(O)c1)C(=O)O	-	-	-	-	22.3µM	-
